# Test results from the supplement of paper PMC11417369.
# The full ranking holds about 25,000 sequences; the median of “ln(normalized median fluorescence intensity)” is about 9.7, and the highest 2% start at about 11. What follows is part of a selection rich in the highest values, with near analogues and random picks from the rest.
# Tested on: PfAP2-HC AP2 domain (GST-tagged)
# Assay: gcPBM binding intensity (ln(normalized median fluorescence intensity)); higher = stronger DNA binding
# Procedure, shortened: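 After 1 h on an Agilent 4 × 180k array of primer-extended double-stranded 36-bp intergenic genomic probes and negative controls, bound GST-tagged P. falciparum DNA-binding domains were detected with Alexa488 anti-GST antibody and scanned at 488 nm. The domains had been expressed in E. coli, and binding took place in 1× PBS with 1% milk, 0.2 mg/ml BSA, 0.5% salmon testes DNA and 0.03% Triton X-100. Binding intensity is the highest Masliner-normalised natural-log median intensity across replicate spots of either probe orientation.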
row,Sequence,gcPBM binding intensity (ln)
1,TTTGTTTGTAAAATGTTGCACTTTCTTTTGCTGATA,9.66
2,AAAACACGCGGACACACACACACACGCCCACATATA [CACACA_site7105],10.6
3,TCAACAAATAAACTTTGTACATATATACAAAATATA [XGTACX_site4447],9.53
4,AGCATTTTAAAAGAAAAAAAAAAAAAAAAAAAAATA [GTGCAC_negctrl_site723],9.17
5,TATAAATTAATGACATGTACATAAAAGTATAGATGT [XGTACX_site6534],9.95
6,CTATTTCATAAACACACACACACAAACAAACATATA [CACACA_site8234],11.5
7,AGATAGCTATTAAAAAGTACAAAAAAATATATATAT [XGTACX_site6289],9.71
8,AAAAAAAACGCACATACACACACACCCATATATATA [CACACA_site9118],10.4
9,GATGAATAAATCAAAGCACACATACACCCACATATA [CACACA_site7986],11.2
10,TTTTTTTCTTTATTAGCACACATAATATTATATATG [CACACA_site8841],9.79
11,CCCCCCCACGAACACACACACATACATACCACATAT [CACACA_site7149],11
12,CACACCCACAGACACACACACACATATATATATATA [CACACA_site363],10.8
13,AAGGTAAACGGACACACACACATACAAAAAAAAAAA [CACACA_site5961],11.3
14,AAGATAATTACGCACACACACACACGCCCACAACTA [CACACA_site7255],11.4
15,TACAATTTAAAACACACACACAATAATACATATATA [CACACA_site1251],11
16,CACATACACATACAAACACACATTATATATATATAT [CACACA_site8460],10.4
17,AAGGATATAACATACACACACACACCCATATATATA [CACACA_site4142],11.1
18,GTTATATAAACATATGCATGTGAAGTGTTTATTAAT [TGCATGCA_site183],9.8
19,TATACTCATGGACACACACACATACACAGACATACA [CACACA_site5024],10.4
20,TTGTTAGAGTATATTGAAAGGATAACCTTTTTTTAT [XGTACX_negctrl_site122],9.43
21,TATAAAAAAATAATAAAATAATAAAATATATAAATA [TGCATGCA_negctrl_site394],9.6
22,AAGTAAAAAAATAGCACACACACAAAAACACCCACA [CACACA_site1291],10.8
23,AACTTTATTCCTAATTGTACACATATATATATATAT [XGTACX_site6823],10

row,Sequence,gcPBM binding intensity (ln)
1,AAATAAATTAAAATAAATTAAATTAAATTAGCATTA [GTGCAC_negctrl_site531],9.52
2,AAAAAAAACACGCGCACACACACACCCACAGACACA [CACACA_site5253],10.7
3,AAAAAAAAAAAAATGTGTACATACATATATTTATAT [XGTACX_site3076],9.74
4,TACTAAAACCCATACACACACATATTTATAGTACCA [CACACA_site7484],10.6
5,ATGTTACTCAGACACACACACATAAAAAAACAAAAA [CACACA_site3249],10.4
6,ACTTGACACGGACACACACACATATATAAAAAAAAA [CACACA_site4576],10.5
7,AAATAAAATACATATAAACACACATATAAACCAACA [CACACA_site8789],10.2
8,ATAAAGAAATAAAGTTGTACATTATATATATATATA [XGTACX_site7729],9.61
9,AATATAGATACATATACACACACACCCATACATATA [CACACA_site9137],10.6
10,ATCTTTTATATATTCACACATAAAATTATACAGATA [CACACA_site5277],9.46
11,TTTATTTATTAAGAATGTACATGTATTTGTTAAATA [XGTACX_site4465],9.4
12,CACACGCACGAACACACACACACACGCACGCACATA [CACACA_site6305],10.7
13,ACCTAAAATAACTACACACACATAAAAAAAAAAAAA [CACACA_site2529],10.2
14,GTTATAGAAGCATTCACACACACACGGACATACACA [CACACA_site6801],10.7
15,TATAAAAATAGGATTTGTACATATAAAAAAGGAAAA [XGTACX_site8678],9.73
16,AAAAAAAAAAAAAAATGTACAAAAATTACTATAAAA [XGTACX_site7683],9.48
17,CAAAAAATGAAACACACACACACACCCATAAATAAA [CACACA_site1231],10.8
18,AACGAACACTATTACACACATACATACATATGTATG [CACACA_site1859],10.1
19,AATTTTTTTTAATGATGTACTTTTTGAAAATAAACT [XGTACX_site4221],9.31
20,AACTATAACTAAAAAAATCACATAAAATATTTTATT [TGCATGCA_negctrl_site363],9.46
21,ATATAGAAAATGCATACACACTTTATAAATATATTT [CACACA_site6553],9.82
22,ATCAAAAGAAAACACACACACATACAGATATATATA [CACACA_site5974],11.2
23,TATAATATTATACATAGTACACATCACACATCGCAA [XGTACX_site4650],9.99

row,Sequence,gcPBM binding intensity (ln)
1,CACTAAAATAAACACACACACACACCGATATATATA [CACACA_site9379],10.8
2,ACAACAAAAATAAGCACACACAAATATACATACATA [CACACA_site7664],11.3
3,TATATATATAAATACACACACACACCGATATATATA [CACACA_site5408],10.5
4,CATTTACATGCCAACATGCACTGAACAATCTTTATA [GTGCAC_site9797],9.68
5,AAAAAAAAAAAAAACACACACACACGCATAAATATA [CACACA_site6217],11.5
6,CACCCACCCAGACACACACACACACCCCCACCCATA [CACACA_site367],11.6
7,CTGCGTTTAATATGCGTGCACCTTGGTTTTATATCT [GTGCAC_site9525],9.83
8,CAATCAAAGAAACACACACACACCTAAACATAAAAG [CACACA_site2756],11.7
9,TATTTTGTCATAGAACGTACTTATAAATATTTTTTT [XGTACX_site8424],9.5
10,AATGTACACGCACCCACACACAAACAAATATAAATA [CACACA_site7319],11.6
11,AAAATACACGCATACACACACACACCGACACATATA [CACACA_site4523],10.7
12,AAAATACATAGACACACACACACACGGATATAAATA [CACACA_site7643],11.2
13,TATTTAACACCTTATACACACTTTCTTCCTTTTTTA [CACACA_site4590],10.1
14,TTAATATAAGCAAATACACACACACCGATATATATA [CACACA_site9269],11.1
15,AAGTTTTATATTTATTAAATTTTTTTTTTTCCTTTT [XGTACX_negctrl_site184],9.2
16,CAACATTTGAGACACACACACATACAAACAAACAAA [CACACA_site7538],11.2
17,AAAAAAAACAGACACACACACATAAATATATATAAA [CACACA_site148],10.4
18,TTTTTATGTTATCAAATAAATATAAATATAATTCAT [CACACA_negctrl_site1522],9.32
19,TACAAAATGGGGAACACACACATATATAAATAAATA [CACACA_site7751],11.1
20,GTCATATATAATTGTTGTACATTTTTATAATTATGT [XGTACX_site8091],9.83
21,TAATTATGCGGACACACACACACACCCAACTAAAAA [CACACA_site5427],10.9
22,AAAAAAAAAATACATACACACACACCCACCCATATA [CACACA_site9187],10.5
